{
  "source": "PubChem BioAssay (EPA / NIEHS)",
  "note": "Results filed as inconclusive are left out. Active and inactive are the calls of the source. How the source made its calls: active means hit-call score of the fitted dose curve at least 0.9, where 1 is the maximum; inconclusive means response in the unintended direction; inactive means score below 0.9.",
  "data": [
    {"molecular_target": "Glucocorticoid receptor (Homo sapiens) (UniProt P04150)", "sequence (P04150 whole entry, looked up)": "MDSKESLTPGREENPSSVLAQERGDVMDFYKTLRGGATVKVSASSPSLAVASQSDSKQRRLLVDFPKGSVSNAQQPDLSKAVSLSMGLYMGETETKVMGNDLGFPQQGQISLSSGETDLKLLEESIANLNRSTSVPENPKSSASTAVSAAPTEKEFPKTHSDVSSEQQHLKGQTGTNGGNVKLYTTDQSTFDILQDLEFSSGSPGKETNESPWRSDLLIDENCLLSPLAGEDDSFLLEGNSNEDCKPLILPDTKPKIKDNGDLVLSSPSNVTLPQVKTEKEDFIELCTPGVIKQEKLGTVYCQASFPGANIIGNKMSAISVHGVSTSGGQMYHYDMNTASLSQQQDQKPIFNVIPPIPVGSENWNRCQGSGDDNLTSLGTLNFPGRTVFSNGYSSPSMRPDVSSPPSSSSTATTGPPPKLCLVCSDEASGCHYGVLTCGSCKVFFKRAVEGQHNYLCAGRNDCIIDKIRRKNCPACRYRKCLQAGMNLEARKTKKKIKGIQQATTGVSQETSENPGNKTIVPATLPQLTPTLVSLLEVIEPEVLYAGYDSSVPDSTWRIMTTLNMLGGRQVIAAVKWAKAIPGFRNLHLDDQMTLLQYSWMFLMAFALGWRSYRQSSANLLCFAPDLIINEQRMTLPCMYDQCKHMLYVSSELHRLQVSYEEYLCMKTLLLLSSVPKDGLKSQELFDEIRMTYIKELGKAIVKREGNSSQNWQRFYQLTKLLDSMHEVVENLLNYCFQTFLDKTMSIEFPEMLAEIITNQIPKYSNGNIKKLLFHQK", "assay": "ATG_GR_TRANS: Attagene TRANS-FACTORIAL HepG2 Assay for human Glucocorticoid Receptor (GR) (AID 2282978);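 further: activators score as hits since higher reporter transcript over DMSO is fitted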", "settings": "HepG2 Attagene TRANS GR reporter, mRNA transcription", "protocol": "ATG_TRANS is a cell-based, multiplexed-readout assay that uses HepG2, a human liver cell line, with measurements taken at 24 hours after chemical dosing in a 24-well plate.ATG_GR_TRANS is one of 30 assay component(s) measured or calculated from the ATG_TRANS assay. It is designed to make measurements of mRNA induction, a form of inducible reporter, as detected with fluorescence intensity signals by Reverse transcription polymerase chain reaction (RT-PCR) and Capillary electrophoresis technology.Data from the assay component ATG_GR_TRANS was analyzed into 1 assay endpoint. This assay endpoint, ATG_GR_TRANS, was analyzed in the positive analysis fitting direction relative to DMSO as the negative control and baseline of activity. Using a type of inducible reporter, measures of mRNA for gain-of-signal activity can be used to understand the reporter gene at the transcription factor-level as they relate to the gene NR3C1. Furthermore, this assay endpoint can be referred to as a primary readout, because this assay has produced multiple assay endpoints where this one serves a reporter gene function. To generalize the intended target to other relatable targets, this assay endpoint is annotated to the nuclear receptor intended target family, where the subfamily is steroidal.\nHuman liver HepG2 cells are transiently transfected with multiple reporter transcription units (MRTUs) in 6-well plates using FuGene 6 reagent (Roche; 3 ml FuGene/1 mg DNA). The MRTU constructs are regulated by a cis-regulating element (promoter). […] A major difference between the CIS and TRANS system is that in CIS activities of endogenous TFs are measured, whereas the TRANS assay evaluates changes in activities of exogenous, chimeric NR-Gal4 proteins. […] At the end of 24 hour incubation, total RNA was isolated using TriZol reagent (Invitrogen). The isolated RNA is then reverse-transcribed using oligo(dT) primer and Mo-MLV reverse transcriptase (Invitrogen) with DNAse I (Ambion) treatment for 30 min. The one-tenth of the produced cDNA was amplified by PCR using Taq DNA polymerase (Invitrogen) and two reporter sequence-specific primers. The PCR products were fluorescently labeled by primer extension with 6-arboxyfluorescein (6-FAM) 5'-labeled reporter sequence-specific primer (2 min at 95 C, 20 s at 68 C and 10 min at 72 C) and these products were digested with 5U of HpaI (New England Biolabs) for 2h at 37 C. The fragments were purified using Qiaquick PCR columns (Qiagen), analyzed on an ABI 3130xL genetic analyzer (Applied Biosystems) with peak positions identified by using a set of X-rhodamine (ROX)-labeled MapMarker1000 molecular weight standards (BioVentures). The raw capillary electrophoresis data was processed using Attagraph software (Attagene).", "values": [
      {"compound": "CC(C)c1nnc2ccc(-c3ocnc3-c3cc(F)ccc3F)cn12", "outcome": "inactive"},
      {"compound": "COc1cc(C(C)C)c2c(c1)S(=O)(=O)N(COc1cc(=O)n3cccc(OCCN4CCCCC4)c3n1)C2=O", "outcome": "inactive"},
      {"compound": "NNC(=O)c1ccncc1", "outcome": "inactive"},
      {"compound": "S=P(N1CC1)(N1CC1)N1CC1", "outcome": "inactive"},
      {"compound": "OC(Cn1cncn1)(Cn1cncn1)c1ccc(F)cc1F", "outcome": "inactive"},
      {"compound": "NCC(F)(F)C(F)(F)C(F)(F)C(F)(F)F", "outcome": "inactive"},
      {"compound": "CCc1cccc(CC)c1N", "outcome": "inactive"},
      {"compound": "c1ccc2cc3ccccc3cc2c1", "outcome": "inactive"},
      {"compound": "C[C@]12C=CC(=O)C=C1CC[C@H]1[C@@H]3C[C@@H](O)[C@](O)(C(=O)CO)[C@@]3(C)C[C@H](O)[C@@]12F", "AC50": "0.0585 µM (active)"},
      {"compound": "O=S(=O)(O)CCC(F)(F)C(F)(F)C(F)(F)C(F)(F)C(F)(F)C(F)(F)F", "outcome": "inactive"},
      {"compound": "NC(=O)N(O)[C@@H]1COc2cc(OCc3ccccc3)ccc21", "outcome": "inactive"},
      {"compound": "OCCC(F)(F)C(F)(F)C(F)(F)C(F)(F)F", "outcome": "inactive"},
      {"compound": "CCCOc1ccc(S(=O)(=O)N2CCN(CC)CC2)cc1-c1nc2c(CC)n(Cc3ccccn3)nc2c(=O)[nH]1", "outcome": "inactive"},
      {"compound": "O=C(O)c1cccc(C(=O)O)c1", "outcome": "inactive"},
      {"compound": "CC[C@H](C)C(=O)O[C@H]1C[C@H](O)C=C2C=C[C@H](C)[C@H](CC[C@@H](O)C[C@@H](O)CC(=O)O)[C@H]21", "outcome": "inactive"},
      {"compound": "O=C1CN(N=Cc2ccc([N+](=O)[O-])o2)C(=O)N1", "outcome": "inactive"},
      {"compound": "CCn1nc(C)c2c1C(=O)NCC(c1ccc(O)cc1)=N2", "outcome": "inactive"},
      {"compound": "NC(=O)NN=Cc1ccc([N+](=O)[O-])o1", "outcome": "inactive"},
      {"compound": "CCN(CC)C(=S)SSC(=S)N(CC)CC", "outcome": "inactive"},
      {"compound": "CCCCCCCC1CCC(=O)O1", "note": "(stereo not given)", "outcome": "inactive"},
      {"compound": "OC(CCl)CCl", "outcome": "inactive"},
      {"compound": "OCCOCCOCCO", "outcome": "inactive"},
      {"compound": "CCCC(CCC)C(=O)O", "outcome": "inactive"},
      {"compound": "OCCNCCO", "outcome": "inactive"},
      {"compound": "c1ccc(C(O[C@@H]2CCCN(CCc3ccc4c(c3)OCO4)C2)c2ccccc2)cc1", "outcome": "inactive"},
      {"compound": "FC(F)(F)C(F)(F)C(F)(F)C(F)(F)C(F)(F)C(F)(F)I", "outcome": "inactive"},
      {"compound": "CCc1ccc(O)c(C(C)(C)C)c1", "outcome": "inactive"},
      {"compound": "CCCCC(CC)C(=O)OCCOCCOCCOC(=O)C(CC)CCCC", "note": "(stereo not given)", "outcome": "inactive"},
      {"compound": "C=CCc1cc(S(=O)(=O)c2ccc(O)c(CC=C)c2)ccc1O", "outcome": "inactive"},
      {"compound": "C[C@@H](Oc1ccc(CNC(=O)c2cccnc2Oc2ccc3c(c2)OCO3)c(F)c1)C(=O)O", "outcome": "inactive"},
      {"compound": "O=S(=O)(O)c1ccc(N=Nc2c(O)ccc3cc(S(=O)(=O)O)ccc23)cc1", "outcome": "inactive"},
      {"compound": "c1ccc2c(c1)-c1cccc3c1c-2cc1ccccc13", "outcome": "inactive"},
      {"compound": "FC(F)=C(F)C(F)(F)C(F)(F)C(F)(F)C(F)(F)C(F)(F)C(F)(F)F", "outcome": "inactive"},
      {"compound": "COc1cc2c(c(OC)c1OC)-c1ccc(OC)c(=O)cc1[C@@H](NC(C)=O)CC2", "outcome": "inactive"},
      {"compound": "C[Si](C)(C)C(F)(F)C(F)(F)C(F)(F)F", "outcome": "inactive"},
      {"compound": "CCCc1ccccc1", "outcome": "inactive"},
      {"compound": "O=C(O)c1cccc(C[C@@H]2COc3ccc(OCc4nc5cc(F)ccc5s4)cc3[C@@H]2O)c1", "outcome": "inactive"},
      {"compound": "O=c1[nH]cnc2c1ncn2[C@H]1CC[C@@H](CO)O1", "outcome": "inactive"},
      {"compound": "O=C(Cl)C(F)(F)C(F)(F)C(F)(F)C(=O)Cl", "outcome": "inactive"},
      {"compound": "Cc1ccc(S(=O)(=O)NC(=O)NN2CCCCCC2)cc1", "outcome": "inactive"}
    ]}
  ]
}
